Screening results: PubChem, National Center for Advancing Translational Sciences (NCATS)
Sampled rows, rich in hits. Any-hit rate of the full collection: about 9.3%.
SMN2 splice up: increases expression of the SMN2 splice variant; HEK293 SMN2-luciferase splicing reporter, luminescence, 30-36 h; Potency, µM (top dose mostly 46.1 µM), for the others: at the highest dose activity change, positive = activation, usual class: activators; actives 2.8% (n = 210,000); AID 1458; further: % of control where 0% means no effect; nearly all actives have a fitted effect of over 55% in size
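HEK293 cells carry an SMN2 […]–luciferase reporter in which exon 7 inclusion puts luciferase in frame. Cells were plated 10-12 h before compound addition, then incubated 30-36 h at 37C. ONE-Glo luminescence was read; sodium butyrate at 4.5 mM final served as control.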
NPC1 promoter act: activators of NPC1 promoter; AID 485313; actives 2.4% (n = 320,000); Potency, µM (series often up to 9.22 µM), inactives show top-dose activation, usual class: activators; Huh7 NPC1 promoter luciferase reporter, 24 h; further: % of control where 0% means no effect; nearly all actives have a fitted effect of over 60% in size
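Quantitative HTS used a cell-based reporter: Huh7 cells stably bearing the NPC1 promoter upstream of luciferase were treated with compounds for 24 h, and promoter activation was read as luminescence.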
ELG1 DNA repair: ELG1-dependent DNA repair inhibition | Potency, µM (titrated, usually from 46.1 µM), for the others: at the highest dose activity change, negative = inhibition, hits mostly inhibitors | actives 2.3% (n = 330,000) | HEK293T ELG1-luciferase reporter, luminescence, 16 h; DNA damage induced by 5-fluorouridine; further: on the % scale 0 is the no-effect control and ±100 the full control effect; nearly all actives have a fitted effect of over 55% in size
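Overnight (16 hr) co-exposure of 2,000 cells/well to 5-fluorouridine and compound at 37 °C preceded detection. Luciferase was quantified via ONE-Glo luminescence; loss of signal denotes inhibition.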
ELG1 genotox: inducers of genotoxicity in HEK293T ELG1-luciferase cells; Potency, µM (highest dose often 46 µM), for inactives: top-dose activity change, positive = activation, hits mostly activators; actives 1.3% (n = 330,000); HEK293T ELG1-luciferase reporter, luminescence, 16 h; further: % of control where 0% means no effect; nearly all actives have a fitted effect of over 60% in size
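16 hr compound incubation (37 °C, 5% CO2) of HEK293T cells carrying luciferase-tagged ELG1; luciferase then measured by ONE-Glo luminescence after 30 min at RT.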
FLuc counter: inhibits or activates purified firefly luciferase, miR-21 counter-screen; P08659; purified FLuc, Km substrates, luminescence inhibition; Potency, µM (series often up to 57.5 µM), inactives show top-dose activity change, negative = inhibition, usual class: inhibitors; actives 6.9% (n = 360,000);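 further: plate controls were vehicle for no effect and reference inhibitor for full effect; nearly all actives have a fitted effect of over 55% in size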
Target sequence (P08659 whole entry, looked up): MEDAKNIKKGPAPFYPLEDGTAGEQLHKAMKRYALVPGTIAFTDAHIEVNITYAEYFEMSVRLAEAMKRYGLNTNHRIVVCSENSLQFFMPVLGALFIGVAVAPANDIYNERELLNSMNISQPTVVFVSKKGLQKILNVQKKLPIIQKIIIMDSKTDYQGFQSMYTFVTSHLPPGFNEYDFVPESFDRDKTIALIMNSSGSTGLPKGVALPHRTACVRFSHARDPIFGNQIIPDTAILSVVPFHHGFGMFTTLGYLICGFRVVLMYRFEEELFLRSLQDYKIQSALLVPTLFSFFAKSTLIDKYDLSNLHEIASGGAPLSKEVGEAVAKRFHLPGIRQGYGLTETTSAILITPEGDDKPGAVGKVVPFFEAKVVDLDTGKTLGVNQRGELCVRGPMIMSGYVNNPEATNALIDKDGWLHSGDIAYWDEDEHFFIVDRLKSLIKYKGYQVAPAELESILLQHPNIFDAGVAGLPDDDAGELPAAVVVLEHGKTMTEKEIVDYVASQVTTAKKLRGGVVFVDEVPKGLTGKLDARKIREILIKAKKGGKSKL
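Purified P. pyralis luciferase, 10 nM final, with Km-level 10 uM D-luciferin and 10 uM ATP in 50 mM Tris acetate pH 7.5, 10 mM Mg acetate, 0.01% Tween-20, 0.05% BSA; 6-point qHTS titration about 60 µM downward; luminescence read.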
Rab9 prom act: activates the Rab9 promoter; Huh7 Rab9 promoter-luciferase reporter, luminescence, 24 h; Potency, µM (doses to about 9.22 µM), for the others: top-dose activation, negative = inhibition, actives largely listed as activators; actives 2.8% (n = 320,000); further: % of control where 0% means no effect; nearly all actives have a fitted effect of over 60% in size
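Luciferase signal after 10 min detection reagent at ambient indicates Rab9 promoter upregulation; stably transfected Huh7 cells were treated 24 h with compound in DMSO at 37 °C, 5% CO2.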
Starred values were filed as active, the others as inactive; u = inconclusive; x = no result shown; [ ] = remark or other dose. The call rests on the fitted dose curve; in most records, active means well fitted curve in the direction sought with a large enough effect; inconclusive means small, poorly fitted or top-dose-only effect, or another doubt; inactive means no such curve, though single readings can be large; an effect the other way counts as inactive or inconclusive. Potency means the concentration at half of the fitted maximal effect.

SMILES	SMN2 splice up	NPC1 promoter act	ELG1 DNA repair	ELG1 genotox	FLuc counter	Rab9 prom act
COc1ccc(C(=O)Nn2c(SCC(=O)N3CCC(C)CC3)nc3ccccc3c2=O)cc1	-79%	0.4µM*	u	u	0.67µM*	x
COc1ccc(C(=O)Nc2nc3ccccc3[nH]2)cc1S(=O)(=O)N1CCCC1	18%	3%	-1%	3%	u	-2%
O=C(C1COc2ccccc2O1)N1CCCC1 (configuration not stated)	-20%	0%	1%	-4%	6%	-5%
Cc1cc(C)n(-c2nc(Nc3ccccc3C(F)(F)F)nc(-n3nc(C)cc3C)n2)n1	-97%	-5%	13µM*	-9%	4%	-8%
CCc1cc2c(SCC(=O)O)ncnc2s1	26%	-3%	-26%	-27%	1%	0%
O=C(CSc1nnc(-c2ccccc2Cl)o1)N1CCCc2ccccc21	1%	x	x	x	24µM*	x
COc1ccc(/C=C2/C(=O)N(c3ccccc3)N=C2C)cc1OC	x	-4%	u	11%	6µM*	-2%
O=C(CCC(=O)N1Cc2ccccc2Oc2ncccc21)NCc1cccc(Cl)c1	x	x	x	x	-12%	x
COc1ccc([C@]23Cc4cc(OC)c(OC)cc4C(O2)c2c(cc(-c4ccccc4)oc2=O)O3)cc1	x	0%[1.84 µM]	x	x	-14%[11.5 µM]	0%[1.84 µM]
CC(=O)c1cccc(OCC(=O)c2cc(C)n(-c3cc(C)on3)c2C)c1	-47%	-2%	u	-7%	u	-7%
COc1ccc(NC(=O)c2ccc(OC(F)F)cc2)cc1Cl	11µM*	2µM*	u	u	2.7µM*	2.5µM*
O=C(CCCn1c(=O)c2cccn2c2ccccc21)NCCc1ccc(Cl)cc1	x	x	x	x	3.8µM*	x
COc1ccc(NC(=O)CSc2nccn2Cc2ccco2)c(OC)c1	x	21%	u	u	19µM*	u
Cc1ccc(Nc2nc3nonc3[nH]c2=O)cc1Cl	-74%	9%	u	-16%	21µM*	2%
COc1cccc(CNC(=O)c2ccc3c(c2)nnn3C2CCCC2)c1	x	x	x	x	-10%	x
Cc1cc(Br)cc(C)c1NC(=O)c1cnc2ccccn2c1=O	-8%	x	x	x	-2%	x
CCN(CC)c1ccc(C=Nc2ccccc2C)c(O)c1	27%	u	10%	5%	1.3µM*	u
Cc1ccccc1NC(=O)n1ncc2cc(Cl)ccc21	x	10%	u	5%	21µM*	14%
CCOC(=O)C1(Cc2cccc(Cl)c2)CCCN(C(=O)c2cc(C)[nH]n2)C1 (configuration not stated)	x	-1%	0%	-7%	4%	-1%
COc1ccc(CCn2c(C(C)C)nc3c(c(=O)c4ccccc4n3C)c2=O)cc1	-16%	0%	16µM*	-8%	2%	-4%
COc1ccc(C(=O)Nc2ccc(N3CCN(c4ccc(OC)cc4)CC3)c(C#N)c2)cc1	10µM*	1%	28%	3%	2%	-1%
O=C(Nc1ccc(F)cc1F)c1ccc(CN2CC(=O)N3CCCCC3C2=O)cc1 (configuration not stated)	x	x	x	x	6%	x
CN(c1ccccc1)S(=O)(=O)c1cccc(NC(=O)COc2cccc([N+](=O)[O-])c2)c1	x	-3%	-28%	-4%	x	1%
CCOc1ccc2nc(N3CCCC(C(=O)NCCc4ccc(OC)cc4OC)C3)sc2c1 (configuration not stated)	14µM*	x	x	x	u	x
O=C(Nc1ccc(SC(F)F)cc1)C12CCC(CC1)C2	16%	28%	u	6%	11µM*	30%
SMILES	SMN2 splice up	NPC1 promoter act	ELG1 DNA repair	ELG1 genotox	FLuc counter	Rab9 prom act
CN(C)S(=O)(=O)c1ccc(N2CCCC2)c(C(=O)NC2CCCCC2)c1	x	-5%	3%	0%	5%	-5%
Cc1nnc(SC(C)C(=O)NCC2CCCO2)s1 (configuration not stated)	x	2%	9%	0%	-3%	1%
CCC(=O)NCC(c1cccs1)S(=O)(=O)c1ccc(C)cc1 (configuration not stated)	x	-2%	20%	0%	1%	-3%
CCC(=O)Nc1cc2c3c(c1)CCN3C(=O)CC2	x	-4%	4%	4%	0%	-2%
COC(=O)c1ccc(NC(=O)CCNS(=O)(=O)c2cccc3nsnc23)cc1	6%	x	x	x	0%	x
O=C1C=C(NCCO)C(=O)c2cnccc21	-115%	x	x	x	x	x
O=C(O)CCn1c(-c2ccccn2)nc2ccccc21	x	12%	30%	4%	u	15%
CCCc1ccc(OCc2ccc(C(=O)OC)o2)c(OC)c1	u	1.4µM*	u	10µM*	15µM*	1.8µM*
O=[N+]([O-])c1ccccc1/C=C/c1ccc2ccccc2n1	x	3.5µM*	u	u	2.1µM*	4µM*
Cc1ccc(C2C(=O)c3ccccc3C2=O)cc1	x	12%	24%	4%	17µM*	23%
CSc1ccccc1OCc1cc(C(=O)N2CCN(C3CCCC3)C(=O)C2)no1	x	u	u	u	17µM*	u
S=C(NC1CCCC1)N1CCN(C/C=C/c2ccccc2)CC1	-42%	-19%	18µM*	-3%	-1%	-19%
CC(=O)c1ccccc1NC(=O)c1ccc(N2CCCC2=O)cc1	x	27%	16%	u	7.6µM*	u
COc1ccc(NC(=O)c2ccc(CN3C(=O)CCn4nc(C)cc43)cc2)c(OC)c1	x	x	x	x	5%	x
O=C(Nc1nc2ccsc2c(=O)s1)c1ccc(F)cc1Cl	x	0.71µM*	u	9.2µM*	0.54µM*	0.56µM*
Cc1ccc(S(=O)(=O)c2nnn3c2nc(N2CCN(c4ccccn4)CC2)c2ccccc23)cc1C	x	-9%	-4%	0%	1%	-2%
COc1ccc(-c2csc3nc(-c4cccnc4)nc(Cl)c23)cc1OC	-105%	-8%	u	-3%	-15%	-4%
O=C(c1cc2c(=O)n3ccccc3nc2s1)N1CCN(c2cccc(Cl)c2)CC1	x	-2%	u	u	2%	-1%
